DT40 TDP1 CPT: qHTS for Inhibitors of human tyrosyl-DNA phosphodiesterase 1 (TDP1): qHTS in cells in presence of CPT | chicken DT40 Tdp1-/-;hTDP1 cells + 20 nM CPT, ATP luminescence, 48 h | Potency, µM (series often up to 46.2 µM), without a hit: at the highest dose activity change, negative = growth inhibition, hits mostly inhibitors | hit rate 12% among 420,000; also: potency is read from the fitted curve at half-maximal effect; nearly all actives have a fitted effect of over 55% in size
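Chicken DT40 Tdp1-/- cells complemented with human TDP1, 400 cells/well, exposed to compounds plus 20 nM camptothecin for at least 48 h at 37 C; viability read as ATP content by CellTiter-Glo luminescence.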
Gal4-VP16 FLuc: VP16 counterscreen qHTS for inhibitors of ROR gamma transcriptional activity | Drosophila S2 Gal4-VP16 UAS-luciferase, luminescence, 20 h | Potency, µM (top dose mostly 53.6 µM), for inactives: at the highest dose activity, negative = inhibition, most hits filed as inhibitors | hit rate 3.5% among 310,000;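 also: Gal4-VP16 expression switched on by copper sulfate through the metallothionein promoter; potency is read from the fitted curve at half-maximal effect; nearly all actives have a fitted effect of over 50% in size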
TDP1 cell noCPT: qHTS for Inhibitors of human tyrosyl-DNA phosphodiesterase 1 (TDP1): qHTS in cells in absence of CPT; DT40 Tdp1-/- hTDP1 cells, no CPT, ATP luminescence, 48 h; Potency, µM (series often up to 46.2 µM), without a hit: top-dose activity change, negative = growth inhibition, hits mostly inhibitors; hit rate 15% among 420,000; also: potency is read from the fitted curve at half-maximal effect; nearly all actives have a fitted effect of over 55% in size
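Cells were dispensed at 400 per well, compounds added by pin tool, plates incubated ≥48 hr at 37 °C, then CellTiter-Glo added for 30 min at room temperature before luminescence reading. Line: DT40 Tdp1-/- complemented with hTDP1; camptothecin omitted.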
RORg inh: qHTS for inhibitors of ROR gamma transcriptional activity | Nuclear receptor ROR-gamma (Mus musculus), P51450 | Drosophila S2 Gal4-RORgamma UAS-luciferase reporter, 20 h | Potency, µM (titrated, usually from 53.6 µM), for inactives: at the highest dose activity change, negative = inhibition, usual class: inhibitors | hit rate 5.4% among 310,000; also: potency is read from the fitted curve at half-maximal effect; nearly all actives have a fitted effect of over 60% in size
Target sequence (P51450 whole entry, looked up, the tested form may be a part): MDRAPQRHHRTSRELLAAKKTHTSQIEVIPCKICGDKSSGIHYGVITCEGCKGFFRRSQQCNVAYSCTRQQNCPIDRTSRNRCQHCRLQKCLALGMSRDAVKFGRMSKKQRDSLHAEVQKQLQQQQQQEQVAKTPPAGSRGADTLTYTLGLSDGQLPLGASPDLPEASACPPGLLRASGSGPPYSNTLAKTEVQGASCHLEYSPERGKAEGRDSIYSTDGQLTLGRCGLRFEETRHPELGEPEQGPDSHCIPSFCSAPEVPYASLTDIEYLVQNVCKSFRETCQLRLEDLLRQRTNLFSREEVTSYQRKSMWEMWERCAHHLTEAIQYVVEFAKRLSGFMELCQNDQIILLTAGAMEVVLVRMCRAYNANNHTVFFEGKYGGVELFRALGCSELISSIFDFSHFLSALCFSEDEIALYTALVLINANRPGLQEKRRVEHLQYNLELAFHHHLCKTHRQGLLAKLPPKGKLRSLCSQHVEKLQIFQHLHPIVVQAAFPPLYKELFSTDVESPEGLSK
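Luminescence from a UAS-regulated Photinus luciferase reporter in stably transfected Drosophila Schneider cells is measured; decreased signal marks ROR gamma inhibition. Fusion expression is induced by 700 uM copper sulfate for 20 hr.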
IL1B secr inh: qHTS for Inhibitors of Inflammasome Signaling: IL-1-beta AlphaLISA Primary Screen; activity change, % at 57.5 µM; hit rate 4.7% among 360,000; THP-1 LPS/ATP IL-1B secretion, AlphaLISA, 16 h; stronger effect = lower value; in the data active = activity change below about -50%; inconclusive = mostly about -30% to -49%
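Secreted IL-1B measured by AlphaLISA bead assay after 16 h compound exposure of THP-1 cells; compounds (final up to 57.5 uM) added 1 h before LPS (250 ng/mL) and ATP (1.25 mM) stimulation; lower signal means less secretion.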
LDHA block: qHTS assay for inhibitors of human lactate dehydrogenase; L-lactate dehydrogenase A chain (Homo sapiens), P00338; purified LDHA, NADH/diaphorase-resazurin fluorescence; stronger effect = lower value; hit rate 0.15% among 480,000; activity change, % (values are at about 110 or 230 µM); in the data active = activity change below about -30%; inconclusive = mostly about -25% to -30%;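 also: plate controls were DMSO wells for no effect and wells without enzyme for full effect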
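LDH5 2 nM; NADH 0.06 mM, pyruvate 0.2 mM; 200 mM Tris pH 7.4, EDTA, Tween-20; 5 min RT. Detection: diaphorase 0.133 mg/mL + resazurin 37 µM, fluorescence ex540/em590 at 0 and 20 min; normalized to enzyme-free and DMSO wells.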
Starred values were filed as active, the others as inactive; u = inconclusive; x = no result given; ! = not active in a repeat; [ ] = dose if it differs, or a comment. Hits are enriched below; roughly 18% of the tested compounds scored in any of these assays. Unless noted, calls follow the shape of the dose curve; as a rule, active = well fitted curve in the direction sought with a large enough effect; inconclusive = small, poorly fitted or top-dose-only effect, or another doubt; inactive = no such curve, though single readings can be large; an effect the other way counts as inactive or inconclusive. Unless noted, % is scaled to controls: 0 for no effect and ±100 for the full control effect.

SMILES	DT40 TDP1 CPT	Gal4-VP16 FLuc	TDP1 cell noCPT	RORg inh	IL1B secr inh	LDHA block
COc1ccccc1NC(=O)N1CCOCC1	6.9%	-6.4%	3.1%	-21.8%	5.9	-6.6
COc1ccc(NC(=O)CSc2nc3c(cnn3-c3ccccc3)c(=O)[nH]2)c(OC)c1	x	x	x	x	x	-0.2
Cc1nc2ccc(C(=O)NCC3CCN(C(C)C)C3)cc2nc1C (stereo unspecified)	x	x	x	x	x	-2.2
CCOC(=O)N1CCC(NC(=O)c2oc3c(C)c(C)ccc3c2C)CC1	20.6µM*	x	u	x	-14.7	5.2
CC(C)CCNC(=O)C1(C)Cn2c(ccc2-c2ccco2)C(=O)N1Cc1ccccc1F (stereo unspecified)	x	x	x	x	x	-0.7
O=[N+]([O-])c1ccc(Cl)c(/C=N/Nc2nc(Cl)c(Cl)cc2Cl)c1	x	x	x	x	x	2.2
Cc1ccc(C(=S)N2CCCCCC2)cc1	16.4µM*	u	23.1µM*	u	13.4	-7.2
C=CCn1cc(CN2CCC(C(=O)Nc3cccc(-c4cccc(F)c4)c3)CC2)c(C)n1	23.1µM*	-15.3%	16.4µM*	-0.8%	-9.3	0.1
CC(C)(C)n1nnnc1C(c1cccnc1)N1CCN(c2cccc(C(F)(F)F)c2)CC1 (stereo unspecified)	18.4µM*	-6.5%	20.6µM*	26.4%	-0.6	3.0
Cc1cc(C)n(-c2nc(C)c(C)c(=O)n2CC(=O)Nc2ccc(Cl)c(Cl)c2)n1	14.6µM*	x	7.31µM*	x	x	-1.7
OCC1OC(n2cnc3c(=S)nc[nH]c32)C(O)C1O (stereo unspecified)	10µM*!	3.0%	u	5.8%[10 µM]	x	8.5
O=C(Oc1ccccc1)c1ccccc1C(=O)Oc1ccccc1	-9.8%	x	-21.1%	x	54.4	-0.4
N#CC[n+]1cc(-c2ccc(Cl)cc2)n2c1CCC2	-4.5%	-3.2%	-0.4%	4.2%	16.8	-9.1
Cc1c(NC(=O)c2ccc(-c3ccc(F)cc3)o2)cccc1-c1nc2ncccc2o1	4.61µM*	x	9.2µM*	x	x	1.5
CCCOc1ccc(C(=O)NNC(=S)NC(=O)c2ccccc2)cc1	u	u	16.4µM*	10µM*	8.0	-9.6
Cc1cc(C)c(C(CC(=O)c2cccs2)C(C#N)C#N)c(C)c1 (stereo unspecified)	u	u	25.9µM*	u	-104.6*	0.3
CCCn1c(CN2CCN(C(=O)OCC)CC2)nc2cc(NC(=O)C(C)C)ccc21	20.6µM*	-1.1%	11.6µM*	-5.4%	0.0	1.0
CCCCn1c(N2CCN(Cc3c(F)cccc3Cl)CC2)nc2c1c(=O)[nH]c(=O)n2C	x	x	x	x	x	3.0
CCCc1cnc2c(c1SCc1cccc(C)c1)c(=O)n(C)c(=O)n2C	16.4µM*	x	u	x	x	0.4
O=S(=O)(Nc1cc(Cl)cc(Cl)c1)c1cccc(C(F)(F)F)c1	x	x	x	x	x	-1.1
COc1ccc(-c2cc(C(F)(F)F)n3nc(C(=O)Nc4cccc(C(F)(F)F)c4)c(Br)c3n2)cc1	13µM*	x	u	x	x	-14.0
Cc1ccc(S(=O)(=O)N2CCC(=O)N(C(COCc3ccc(C(F)(F)F)cc3)Cc3ccccc3)CC2)cc1 (stereo unspecified)	9.2µM*	1.8%	18.4µM*	21.6%	-16.6	-6.9
Cc1ccc2nc(-c3cccc(Br)c3)cc(C(=O)NC3=NCCS3)c2c1	u	4.47µM*	u	2.51µM*	-13.9	-1.1
CN1Cc2sc(NC(=S)NC(=O)c3ccccc3)c(C#N)c2CC1(C)C	-13.0%	u	-24.6%	3.16µM*	x	-4.0
CC(=O)c1ccc2c(c1)CC1(C2)Cc2cc3c(cc2C1)C(=O)CC3 (stereo unspecified)	5.17µM*	x	3.26µM*	x	13.8	-5.6
SMILES	DT40 TDP1 CPT	Gal4-VP16 FLuc	TDP1 cell noCPT	RORg inh	IL1B secr inh	LDHA block
CCOC(=O)c1c(NC(=O)CCN2CCOCC2)sc(C)c1-c1ccccc1	20.6µM*	-7.9%	23.1µM*	26.9%	-78.2*	9.1
CC(C)c1ccc(NC(=S)NC2CCCCCC2)cc1	u	15.8µM*	u	2.24µM*	u	-5.0
Cc1ccc(NC(=O)COc2ccc3c(C)cc(=O)oc3c2)c(C)c1	x	x	x	x	x	-8.4
CC12CC(c3ccccc3O1)N(C(=O)c1ccco1)C(=S)N2c1ccc(F)cc1 (stereo unspecified)	u	u	u	10µM*	40.5	3.8
COC(=O)C(C(=O)OC)c1ccccc1NS(=O)(=O)c1c(C)cc(C)cc1C	16.4µM*	x	20.6µM*	x	34.2	0.8
O=C1c2ccccc2NC(c2cccc(F)c2)N1Cc1ccccc1 (stereo unspecified)	-21.9%	0.6%	-16.3%	-13.4%	u	-1.9
O=C(c1ccccc1Sc1cccc2ccccc12)N1CCOCC1	13µM*	2.3%	20.6µM*	-30.4%	-1.0	-4.8
N#Cc1c(-c2cccs2)cc(-c2ccccn2)nc1N	5.8µM*	7.94µM*	5.8µM*	u	-11.2	2.3
CCOC(=O)N1CCN(C(=O)c2noc3c2COc2ccccc2-3)CC1	u	-6.1%	-0.2%	-1.3%	-9.7	-2.2
CCOC(=O)C1=C(C)N=c2sc(=Cc3ccc(OCC(=O)O)cc3)c(=O)n2C1c1ccc(Cl)cc1 (stereo unspecified)	u	x	u	x	-25.2	-5.3
Cc1ccc2c(CN3C(=O)c4ccccc4S3(=O)=O)cc(=O)oc2c1C	x	x	x	x	x	0.3
COC(=O)Nc1ccc(S(=O)(=O)N2CCC(Cc3ccccc3)CC2)cc1	u	16.5%	20.6µM*	22.2%	u	-0.8
CCc1ccc(S(=O)(=O)Nc2ccc(N3CCCS3(=O)=O)cc2)s1	x	x	x	x	x	0.3
COc1ccc(/C(C)=N/Nc2nc(C)cc(-c3ccccc3)n2)cc1	4.11µM*	x	4.61µM*	x	-16.0	-5.3
CCc1nnc(NC(=O)CSc2nnc3c(C)cc4c(C)ccc(C)c4n23)s1	3.66µM*	-2.2%	4.61µM*	35.2%	30.0	-1.8
COC(=O)c1c(C)[nH]c(C(=O)CSc2nnc(C)s2)c1C	x	x	x	x	x	1.6
CCOc1ccc(C(=O)Nc2cc(C)ccn2)c(OCC)c1	x	x	x	x	x	-0.1
Cc1cccc(-n2ncc3c(NC4CCCC4)ncnc32)c1	20.6µM*	x	-52.1%	x	x	1.6
Cc1ccc(-n2c(C)cc(/C=N/NC(=O)CC3(C)OCCO3)c2C)cc1	u	u	u	-22.4%	0.0	4.9

Compound activity: PubChem, National Center for Advancing Translational Sciences (NCATS)
